Compound activity (PubChem BioAssay)
Compounds with a hit are over-represented: about 5.9% of the library has one in this group of screens.
TGFb inhibitor – inhibitors of TGF-b signaling; HepG2 CAGA-GFP TGF-b/SMAD3 reporter, GFP fluorescence, 18 h; TGF-beta stimulated, 500 pg/mL final; 1.2% of 410,000 active; Potency, µM (top dose mostly 46.1 µM), for the others: at the highest dose activity, negative = inhibition, hits mostly inhibitors; AID 588855; note: % is set by controls: 0 for no effect and ±100 for the full control effect; nearly all actives have a fitted effect of over 65% in size
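GFP signal (ex488/em500-530) from TGF-beta-stimulated HEPG2 CAGA-GFP cells, 500 pg/mL final, 18 h at 37 degrees C in DMEM plus 1% FBS, normalized to unstimulated and DMSO-stimulated controls.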
ATXN2 expr inh – reduces ATXN2 reporter expression in HEK-293 cells; Potency, µM (series often up to 57 µM), inactives show at the highest dose activity change, negative = inhibition, actives largely listed as inhibitors; 0.72% of 360,000 active; AID 1745845; HEK-293 ATXN2-luciferase reporter, luminescence, 24 h; note: % is set by controls: 0 for no effect and ±100 for the full control effect; nearly all actives have a fitted effect of over 55% in size
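qHTS (up to 57 uM final) was run with 24 h compound exposure of reporter cells at 37 °C. Each well was multiplexed: SteadyGlo luminescence measured ATXN2-luciferase expression after a fluorogenic Gly-Phe-AFC viability readout (25 uM final).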
ATXN viability – reduces viability in counter-screen for ATXN expression inhibitors | S2 cells (HEK-293 line with an ATXN2-luciferase reporter) viability, CellTiter-Fluor protease fluorescence, 24 h | Potency, µM (series often up to 56.7 µM), hits mostly cytotoxic | 0.49% of 400,000 active | AID 651635; note: nearly all actives have a fitted effect of over 40% in size
KB-V1 cytotox – KB-V1 MDR subline cytotoxicity | KB-V1 MDR cells viability, CellTiter-Glo, 72 h | Potency, µM (titrated, usually from 46.1 µM), most hits filed as cytotoxic | 3.4% of 400,000 active | AID 1347076; note: % is set by controls: 0 for no effect and ±100 for the full control effect; nearly all actives have a fitted effect of over 60% in size
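Cytotoxicity via CellTiter-Glo luminescence after 72 h compound exposure at 37 degrees C. Cells: drug-selected KB-V1 line, DMEM phenol-red free plus 10% FBS. Compounds tested at multiple concentrations; normalized data fitted to concentration-effect curves.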
HepG2 tox-1 – counter-screen for TGF-b inhibitors: cytotoxicity in HepG2 cells; 0.76% of 410,000 active; HepG2 CAGA-GFP viability, ATP luminescence, 18 h; Potency, µM (doses to about 46.1 µM), for the others: top-dose activity change, negative = cytotoxicity, actives largely listed as cytotoxic
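CellTiter-Glo luminescence gave cytotoxicity after 18 hours at 37 degrees C. The cells were HepG2 CAGA-GFP in 1% FBS DMEM, stimulated with 500 pg/mL TGF-beta after compound addition. %Activity was normalised to no-cell wells (complete cell-killing) and DMSO (no toxicity), and curves were fitted and classified.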
KB-3-1 tox – KB-3-1 parental cell cytotoxicity. AID 1347075. 1.4% of 400,000 active. Potency, µM (highest dose often 46.1 µM), actives largely listed as cytotoxic. KB-3-1 viability, CellTiter-Glo ATP luminescence, 72 h; note: % is set by controls: 0 for no effect and ±100 for the full control effect; nearly all actives have a fitted effect of over 60% in size
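KB-3-1 cells, DMEM (no phenol red) + 10% FBS; compound by pin transfer, 72 h, 37 °C. Readout: CellTiter-Glo luminescence after 10 min. Data normalized, curve-fitted.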
TGFb confirm – confirmation of TGF-b signaling inhibitors in HepG2 reporter cells; AID 720534; Potency, µM (doses to about 46.1 µM), for inactives: at the top dose activity, negative = inhibition, hits mostly inhibitors; shares compounds with TGFb inhibitor; 63% of 1,600 active; HepG2 CAGA-GFP TGF-b reporter, GFP fluorescence, 18 h; cells stimulated with TGF-beta, 500 pg/mL; note: % is set by controls: 0 for no effect and ±100 for the full control effect; nearly all actives have a fitted effect of over 65% in size
HepG2 tox-2 – HepG2 cytotoxicity, TGF-b inhibitor counterscreen. shares compounds with TGFb inhibitor. HepG2 CAGA-GFP viability, ATP luminescence, 18 h; cells stimulated with TGF-beta, 500 pg/mL. Potency, µM (series often up to 46.1 µM), for the others: at the highest dose activity, negative = cytotoxicity, actives largely listed as inhibitors. 27% of 1,600 active; note: % is set by controls: 0 for no effect and ±100 for the full control effect; nearly all actives have a fitted effect of over 70% in size
CCL64 TGFb inh – TGF-b inhibition, CCL64 orthogonal assay; shares compounds with TGFb inhibitor; CCL64 CAGA-GFP reporter, TGF-b stimulated, GFP fluorescence, 18 h; Potency, µM (doses to about 46.1 µM), without a hit: at the top dose activity, negative = inhibition, actives largely listed as inhibitors; 41% of 1,600 active; note: nearly all actives have a fitted effect of over 65% in size
COP TGFb inh – validation of TGF-b inhibitors in HepG2 COP promoter reporter; shares compounds with TGFb inhibitor; AID 720537; Potency, µM (series often up to 46.1 µM), without a hit: at the highest dose activity, negative = inhibition, actives largely listed as inhibitors; 3% of 1,600 active; HepG2 COP-GFP TGF-b reporter, GFP fluorescence, 18 h; cells stimulated by added recombinant TGF-beta; note: nearly all actives have a fitted effect of over 70% in size
* = called active by the depositor. Calls come from the whole dose curve; as a rule, active = well fitted curve in the direction sought with a large enough effect; inconclusive = small, poorly fitted or top-dose-only effect, or another doubt; inactive = no such curve, though single readings can be large; an effect the other way counts as inactive or inconclusive. Potency is the fitted concentration of half-maximal effect.

Results for COc1ccc(NC(=O)c2cc3c([nH]c2=O)CC(c2ccccc2)CC3=O)cc1 (stereo not drawn) ?
TGFb inhibitor: -2%; HepG2 tox-1: -13%

How did O=C1C(Nc2ccccc2)=CC(c2ccc(Br)cc2)N1c1ccccc1 (stereo not drawn) do in these assays?
TGFb inhibitor: 2%; ATXN2 expr inh: 20%; ATXN viability: inconclusive; KB-V1 cytotox: inconclusive; HepG2 tox-1: 2%; KB-3-1 tox: inactive

What do the screens show for `COc1ccc(NC(=O)c2ccc(NC(=O)CCS(=O)(=O)c3cccs3)cc2)cc1OC`?
TGFb inhibitor: 0%; ATXN2 expr inh: 3%; ATXN viability: inactive; KB-V1 cytotox: inactive; HepG2 tox-1: -4%; KB-3-1 tox: inactive

How did CCCCn1c(NC(=O)c2ccco2)c(S(=O)(=O)c2ccc(C)cc2)c2nc3ccccc3nc21 do in these assays?
TGFb inhibitor: inconclusive; ATXN2 expr inh: 2%; KB-V1 cytotox: inconclusive; HepG2 tox-1: -6%; KB-3-1 tox: inactive; TGFb confirm: 3%; HepG2 tox-2: -20%; CCL64 TGFb inh: 16µM*; COP TGFb inh: 32%

Results for Cc1ccc(NC(=O)COC(=O)C2(c3ccc(Cl)cc3)CCCC2)cc1 ?
TGFb inhibitor: 10µM*; ATXN2 expr inh: inconclusive; ATXN viability: inconclusive; KB-V1 cytotox: inactive; HepG2 tox-1: -41%; KB-3-1 tox: inconclusive; TGFb confirm: inconclusive; HepG2 tox-2: inconclusive; CCL64 TGFb inh: inconclusive; COP TGFb inh: 29%

What do the screens show for `CCOC(=O)c1c(NC(=O)CCCOc2ccc(Cl)cc2)sc2c1CCC2`?
TGFb inhibitor: -6%; ATXN2 expr inh: -5%; ATXN viability: inactive; KB-V1 cytotox: inactive; HepG2 tox-1: -9%; KB-3-1 tox: inactive

How did COc1cc(CN2CCC(C(=O)NC(c3ccc(F)cc3)c3ccc4ccccc4n3)CC2)cc(OC)c1 (stereo not drawn) do in these assays?
TGFb inhibitor: 3.5µM*; ATXN2 expr inh: -6%; ATXN viability: inconclusive; KB-V1 cytotox: inconclusive; HepG2 tox-1: 5.6µM*; KB-3-1 tox: 5.2µM*; TGFb confirm: inconclusive; HepG2 tox-2: 15µM*; CCL64 TGFb inh: 8.2µM*; COP TGFb inh: inconclusive

How did Cc1ccc(NC(=S)NCc2ccccc2)cc1S(=O)(=O)N1CCCCC1 do in these assays?
TGFb inhibitor: 16µM*; ATXN viability: inconclusive; KB-V1 cytotox: 13µM*; HepG2 tox-1: -24%; KB-3-1 tox: inconclusive; TGFb confirm: 23µM*; HepG2 tox-2: inconclusive; CCL64 TGFb inh: 26µM*; COP TGFb inh: 58%

Results for C[C@]12c3[nH]c4ccc(Cl)cc4c3CCN1C(=O)[C@@H](CC(=O)NCc1cccc(C(F)(F)F)c1)C[C@@H]2C(=O)N1CCOCC1 ?
TGFb inhibitor: 10µM*; ATXN2 expr inh: inconclusive; KB-V1 cytotox: inactive; HepG2 tox-1: -39%; KB-3-1 tox: inactive; TGFb confirm: 16µM*; HepG2 tox-2: -29%; CCL64 TGFb inh: 15µM*; COP TGFb inh: 54%

What do the screens show for `Cc1ccc(NC(=O)CN2C(=O)COc3ccc(S(=O)(=O)N4CCCC4)cc32)cc1C`?
TGFb inhibitor: 8%; ATXN2 expr inh: 5%; ATXN viability: inconclusive; KB-V1 cytotox: inactive; HepG2 tox-1: 4%; KB-3-1 tox: inactive

How did CC(Nc1ccccc1CO)C(=O)Nc1cccc(Cl)c1Cl (stereo not drawn) do in these assays?
TGFb inhibitor: 4µM*; ATXN2 expr inh: inconclusive; ATXN viability: inactive; KB-V1 cytotox: inactive; HepG2 tox-1: -32%; KB-3-1 tox: inactive; TGFb confirm: 5.2µM*; HepG2 tox-2: 2.1µM*; CCL64 TGFb inh: -20%; COP TGFb inh: -15%

Results for CC1C(=O)N(Cc2cn(CCC3OCCCO3)nn2)CCS(=O)(=O)N1Cc1ccc(-c2ccc(Cl)cc2)cc1 (stereo not drawn) ?
TGFb inhibitor: 13µM*; ATXN2 expr inh: 18µM*; ATXN viability: 28µM*; KB-V1 cytotox: inconclusive; HepG2 tox-1: -27%; KB-3-1 tox: inconclusive; TGFb confirm: inconclusive; HepG2 tox-2: inconclusive; CCL64 TGFb inh: inconclusive; COP TGFb inh: 67%

Results for COc1ccc(-c2cccc(N3CCN(c4ccccn4)CC3)n2)cc1OC ?
TGFb inhibitor: 23%; ATXN2 expr inh: -21%; ATXN viability: inactive; KB-V1 cytotox: inactive; HepG2 tox-1: -22%; KB-3-1 tox: inactive
